In PubChem BioAssay:

Molecular target: Luciferin 4-monooxygenase (Photinus pyralis) (UniProt P08659)
Test: firefly luciferase enzyme inhibitors, primary screen, biochemical, luminescence, purified enzyme, 2006 set (AID 1141);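 note: cell-free assay with purified firefly luciferase at 100 ng per well in PBS; test concentration not given here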
Conditions: SteadyGlo luminescence, 30 min, higher = more signal, called active from +8 up or from −8 down

Chain of Luciferin 4-monooxygenase (Photinus pyralis) (P08659 whole entry, looked up): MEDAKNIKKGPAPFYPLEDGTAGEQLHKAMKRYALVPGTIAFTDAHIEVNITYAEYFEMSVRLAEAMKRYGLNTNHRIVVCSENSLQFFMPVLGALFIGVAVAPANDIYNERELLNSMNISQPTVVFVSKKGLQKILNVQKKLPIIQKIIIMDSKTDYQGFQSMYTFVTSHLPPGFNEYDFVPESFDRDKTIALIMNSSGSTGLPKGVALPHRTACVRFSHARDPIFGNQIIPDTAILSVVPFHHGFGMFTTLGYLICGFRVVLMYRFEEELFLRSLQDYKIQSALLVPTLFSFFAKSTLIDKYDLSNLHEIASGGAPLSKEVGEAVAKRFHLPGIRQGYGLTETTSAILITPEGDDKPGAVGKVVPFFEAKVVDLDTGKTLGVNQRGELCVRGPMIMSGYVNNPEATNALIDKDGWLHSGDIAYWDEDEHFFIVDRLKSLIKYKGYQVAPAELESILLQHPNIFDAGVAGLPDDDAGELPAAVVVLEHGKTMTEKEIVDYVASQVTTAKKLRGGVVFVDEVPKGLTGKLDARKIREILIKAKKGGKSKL

z-score, inactive:
COc1ccc([Si](C)(C)[C@H]2[C@H](CC(=O)N(CCO)Cc3ccccc3)O[C@@]3(C(=O)N(Cc4cccc(N5CCC5=O)c4)c4ccccc43)[C@@H]2C)cc1 0.272
COc1cccc(C(=O)O[C@H]2CC[C@]3(C)C4=C(CCC3C2(C)C)[C@]2(C)CC[C@H]([C@H](C)CCCC(C)C)[C@@]2(C)CC4)c1 (some centres undefined) -0.843
CC(C)NC(=O)[C@@H]1c2ccccc2C(=O)N(Cc2ccccc2)[C@H]1c1ccc(CO)cc1 0.413
COc1ccc([Si](C)(C)[C@@H]2[C@@H](CC(=O)N(CCO)Cc3ccccc3)O[C@]3(C(=O)N(C)c4ccccc43)[C@H]2C)cc1 0.0071
